# Compound activity (PubChem)
# WRN inhibitor = inhibitors of human WRN helicase | AID 651768 | Potency, µM (doses to about 114 µM), for inactives: at the top dose activity change, negative = inhibition, most hits filed as inhibitors | WRN helicase unwinding, fluorescent forked duplex, kinetic | Q14191 | actives 0.46% (n = 360,000); note: potency is the fitted concentration of half-maximal effect; % is set by controls: 0 for no effect and ±100 for the full control effect; nearly all actives have a fitted effect of over 55% in size
#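 Screening of the MLSMR collection measured strand separation of a quenched forked DNA duplex (100 nM) by 20 nM WRN with 2 mM ATP, all final. Compounds were preincubated with enzyme 15 min at room temperature.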
# PLK1 PBD inh = inhibitors of human PLK1 polo-box domain binding; Plk1 PBD binding of FITC phosphopeptide, fluorescence polarization; actives 2.8% (n = 360,000); Potency, µM, for the others: max response, negative = inhibition, most hits filed as inhibitors; note: potency is the fitted concentration of half-maximal effect; series mostly up to about 57 µM; % is set by controls: 0 for no effect and ±100 for the full control effect; nearly all actives have a fitted effect of over 65% in size
# VDR inhibitor = vitamin D3 receptor (human) inhibition; actives 0.93% (n = 400,000); Potency, µM, for inactives: max response, negative = inhibition, usual class: inhibitors; VDR-SRC2-3 peptide fluorescence polarization, 2 h; note: potency is the fitted concentration of half-maximal effect; % is set by controls: 0 for no effect and ±100 for the full control effect
#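 Fluorescence polarization assay measuring small-molecule disruption of VDR binding to the coregulator peptide SRC2-3. Compounds were pin-transferred (23 nl) into the reagent mix and incubated 2 h at room temperature before reading.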
# FEN1 inhibitor = blocks human flap endonuclease 1; P39748; Recombinant FEN1 flap cleavage, fluorescence, 15 min; Potency, µM (titrated, usually from 114 µM), without a hit: at the highest dose activity change, negative = inhibition, most hits filed as inhibitors; actives 0.35% (n = 390,000); note: potency is the fitted concentration of half-maximal effect; % is set by controls: 0 for no effect and ±100 for the full control effect; nearly all actives have a fitted effect of over 65% in size
# Target sequence (P39748 whole entry, looked up): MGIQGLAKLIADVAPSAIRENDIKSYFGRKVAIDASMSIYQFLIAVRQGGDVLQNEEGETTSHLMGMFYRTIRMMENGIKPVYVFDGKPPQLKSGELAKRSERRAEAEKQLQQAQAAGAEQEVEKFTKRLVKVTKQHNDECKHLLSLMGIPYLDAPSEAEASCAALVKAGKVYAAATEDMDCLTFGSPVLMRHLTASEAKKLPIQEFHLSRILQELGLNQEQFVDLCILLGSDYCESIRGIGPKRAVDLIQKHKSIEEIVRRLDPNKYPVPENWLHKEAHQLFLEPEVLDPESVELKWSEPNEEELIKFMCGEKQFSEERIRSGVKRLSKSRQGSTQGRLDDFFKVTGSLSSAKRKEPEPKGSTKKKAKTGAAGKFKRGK
#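 FEN1 at 10 nM, compound pretreatment for 15 min (room temperature), 50 nM final substrate to initiate; endpoint reads at 0 and 15 min; DMSO-only plates used as vehicle background.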
# TCR act = T cell receptor activation; primary human leukocytes, anti-CD3, IL-2 HTRF, 48 h; 330,000 tested, under 10 active; Potency, µM (titrated, usually from 9.22 µM), inactives show at the highest dose activation of IL-2 secretion, hits mostly activators; note: % of control where 0% means no effect
#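 Primary human leukocytes incubated 48 hr with anti-CD3 beads plus compound, without co-stimulation. Secreted IL-2 measured by HTRF (europium cryptate/d2 anti-IL-2 pair, 320 nm excitation, 665 nm emission).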
# PI5P4Ka inh = PI5P4K alpha (human) kinase inhibition; max response, %; PI5P4Kalpha enzyme, ADP-Glo luminescence, 60 min; active compounds read low; AID 652105; actives 1.2% (n = 330,000); active = max response of -50% or lower; inconclusive = between -30% and -50%; inactive = -30% or higher; note: value at the top dose of about 77 µM; % is set by controls: 0 for no effect and ±100 for the full control effect
#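 ADP-Glo luminescence end-point after a 60 min room-temperature kinase reaction. PI5P4Kalpha and substrate in HEPES pH 7.4 buffer with EGTA, 0.1% CHAPS and 5% DMSO; ATP at 5 microM final.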
# * marks the source's active call; other numbers are inactive results; ? = inconclusive; / = no result given; [ ] = remark or other dose. An excerpt weighted towards active compounds, which were near 3.7% of everything screened. Unless noted, calls come from the whole dose curve; as a rule, active = well fitted curve in the direction sought with a large enough effect; inconclusive = small, poorly fitted or top-dose-only effect, or another doubt; inactive = no such curve, though single readings can be large; an effect the other way counts as inactive or inconclusive.
SMILES,WRN inhibitor,PLK1 PBD inh,VDR inhibitor,FEN1 inhibitor,TCR act,PI5P4Ka inh
CN(C)C1CSSSC1,/,/,6.6%,/,/,/
C=CCN1C(=O)NC(=O)/C(=C/c2cc3c4c(c2)CCCN4CCC3)C1=O,-28.7%,?,45.7%,-9.0%,3.5%[46.1 µM],?
CCOC(=O)[C@]12Cc3cc(OC)ccc3[C@H]1N(C1CCCCC1)C(=O)c1cc(OC)ccc12,-5.4%,?,/,/,/,3.3
CCOC(=O)[C@]12Cc3cc(OC)ccc3[C@H]1N(Cc1ccccc1)C(=O)c1cc(F)c(F)cc12,-10.7%,-11.9%,-6.6%,-13.1%,-1.8%,11.0
O=C(CSc1nc(-c2ccc(Cl)cc2)[nH]c(=O)n1)Nc1cccc(Cl)c1,-23.4%,23.8µM*,-16.9%,-16.8%,1.9%,?
O=C1NC(=O)C(=Cc2ccc(Cl)cc2)C(=O)N1,-31.7%,/,/,/,/,?
CCOC(=O)CC(SP(=S)(OC)OC)C(=O)OCC (centres undefined),/,/,28.2µM*,/,/,/
Nc1c(C(=O)NCc2ccco2)c2nc3ccccc3nc2n1Cc1ccc(F)cc1,?,26.7µM*,-8.8%,-13.9%,4.7%,?
O=C1CCCC2C3CC(CN12)C1CCCCN1C3 (centres undefined),/,/,16.4%,/,/,/
CC1(C)C(O)CC(=O)[C@]2(C)C1CC(=O)[C@]1(C)C2CC[C@@]2(C)C(c3ccoc3)OC(=O)C3O[C@@]321 (some centres undefined),/,/,-0.6%,/,/,/
O=C(N/N=C/c1c(O)n(CCc2ccc(F)cc2)c(=O)[nH]c1=O)c1ccncc1,-14.9%,-9.2%,-21.1%,-2.5%,0.7%,-64.8*
CCOC(=O)[C@@]1(C#N)[C@@H]2C=CC(C(N)=O)=CN2[C@@H](C(N)=O)[C@@H]1c1cccc(Cl)c1,-17.5%,26.7µM*,-2.0%,1.4%,5.5%,-29.1
CC(=O)OC1CC[C@@]2(C)C3CC[C@]4(C)C(=O)CCC4C3CC[C@H]2C1 (some centres undefined),/,/,-9.2%,/,/,/
CCN(CCCNS(=O)(=O)c1ccc2c(c1)oc(=O)n2C)c1cccc(C)c1,-5.9%,23.8µM*,?,-25.6%,-5.9%,-18.5
CN[C@@H]1C[C@@]2(C)O[C@@H]([C@@H]1OC)n1c3ccccc3c3c4c(c5c6ccccc6n2c5c31)C(=O)NC4,/,/,-0.7%,/,/,/
O=C(N/N=C/c1c(O)n(Cc2ccc(F)cc2)c(=O)[nH]c1=O)c1ccccc1O,-15.3%[57.1 µM],-2.6%,-13.5%,-20.9%,-4.6%[46.1 µM],-62.9*
CN(C)c1ccc(/C=C2\C(=O)NC(=O)N(CCc3ccc(F)cc3)C2=O)cc1,?,1.06µM*,39.8µM*,-5.5%,0.9%,-82.2*
CCOC(=O)[C@]12Cc3cc(C)ccc3[C@H]1N(CCC(=O)OC)C(=O)c1cc(OC)ccc12,-3.8%,?,/,/,/,0.2
CCS(=O)(=O)Nc1ccc(C2=NN(C(=O)c3ccco3)C(c3ccc(Cl)o3)C2)cc1 (centres undefined),-9.3%,-13.3%,?,2.8%,0.1%[46.1 µM],-21.6
CCOC(=O)[C@]12Cc3cc(C)ccc3[C@H]1N(Cc1ccccc1)C(=O)c1ccccc12,-10.5%,-7.6%,-0.2%,-23.9%,-0.8%,10.6
COP(=S)(OC)Oc1ccc([N+](=O)[O-])c(C)c1,/,/,22.4µM*,/,/,/
c1ccc(CCN2CCCCC2)cc1,/,/,/,2.9%,/,/
O=[N+]([O-])c1ccc(F)c([N+](=O)[O-])c1,/,/,-2.2%,/,/,/
O=C(Nc1ccccc1)c1c(O)[nH]c(=O)[nH]c1=O,5.0%,-6.4%,-5.8%,-3.0%,-3.9%,6.1
CN1C(=O)C(=Cc2cccnc2)C(=O)N(C)C1=O,?,16.8µM*,?,2.5%,-6.3%,-19.4
SMILES,WRN inhibitor,PLK1 PBD inh,VDR inhibitor,FEN1 inhibitor,TCR act,PI5P4Ka inh
CCOP(=S)(OCC)Oc1ccc(Cl)cc1Cl,/,/,50.1µM*,/,/,/
Cc1cc(/C=C2\C(=O)NC(=O)N(c3cccc(F)c3)C2=O)c(C)n1-c1cc(C(=O)O)cc(C(=O)O)c1,?,?,8.6%,?,-5.7%,-81.3*
CN1CCN(Cc2cc(C(C)(C)C)c(O)c(C(C)(C)C)c2)CC1,5.6%,23.8µM*,-29.4%,5.3%,/,-8.2
O=C1NC(=O)C(=Cc2ccc(Oc3ccc([N+](=O)[O-])cc3)cc2)C(=O)N1,25.1µM*,2.99µM*,31.6µM*,-9.6%,/,-57.6*
COC[C@]12CN(C=O)C3C4C(OC)C1[C@@]3(C1CC3(O)C(OC)C(O)C4(OC(C)=O)C1C3OC(=O)c1ccccc1)[C@@H](OC)CC2O (some centres undefined),/,/,-6.4%,/,/,/
CCC1(CC)CCNC1=O,/,/,11.6%,/,/,/
Cc1cc(C)n(-c2ccc(NN=C(C#N)C#N)cc2)n1,-11.4%,-16.3%,28.2µM*,-18.5%,1.3%,-19.0
Cc1cc([C@@H]2CCCN2C)on1,/,/,8.6%,/,/,/
COCCN1C(=O)NC(=O)/C(=C\c2ccc(F)cc2)C1=O,8.3%,13.4µM*,-18.0%,15.8%,3.8%,-24.0
N#CC(C#N)=NNc1ccc([N+](=O)[O-])cc1,-4.1%,5.9%,?,11.3%,-0.9%,-20.1
NC(=O)CSc1nc2cc(S(=O)(=O)N3CCOCC3)ccc2o1,-12.4%,11.9µM*,?,-3.0%,2.0%,0.3
COc1ccc(CC(=O)NC(=S)NNC(=O)COc2c(C)cccc2C)cc1,?,?,-12.3%,-2.2%,2.8%[46.1 µM],-22.3
COc1c(O)c2c(=O)cc(OC)c3c4c(OC)cc(=O)c5c(O)c(OC)c(C[C@@H](C)OC(=O)c6ccccc6)c(c(c1C[C@@H](C)OC(=O)Oc1ccc(O)cc1)c23)c54,/,/,50.1µM*,/,/,/
O=c1[nH]c(=S)[nH]c(O)c1N=Nc1ccc(S(=O)(=O)N2CCc3ccccc32)cc1,-24.0%[57.1 µM],0.0%,-6.8%,-1.1%,-8.4%,-57.9*
CCCN1CCc2cc(O)cc3c2C1Cc1ccc(O)c(O)c1-3 (centres undefined),/,/,25.1µM*,/,/,/
Cc1ccc(/C=C2/C(=O)NC(=O)N(CCc3ccc(F)cc3)C2=O)o1,50.1µM*,0.844µM*,73.4%,5.3%,-1.9%,-67.4*
CC(=O)OC1CC2C(C)(C)C(O)C=C[C@@]2(C)C2CC[C@]3(C)C(=CC(=O)OC3c3ccoc3)[C@]12C (some centres undefined),/,/,25.1µM*,/,/,/
CC(=O)NCC(N)C(=O)c1ccc(Cl)c(Cl)c1 (centres undefined),/,/,/,-5.9%,/,/
Nc1cc2nc3ccccc3nc2cc1N,?,6.7µM*,3.2%,-17.0%,-1.7%,-28.2
